# The list is not random: actives were taken first. Their share in the collection is about 15%.
# RORg inh – blocks mouse ROR gamma transcriptional activity | Drosophila S2 Gal4-RORgamma UAS-luciferase reporter, 20 h | Potency, µM (highest dose often 53.6 µM), for inactives: top-dose activity change, negative = inhibition, most hits filed as inhibitors | hit rate 5.4% among 310,000 | P51450; note: nearly all actives have a fitted effect of over 60% in size
# Target sequence (P51450 whole entry, looked up, the tested form may be a part): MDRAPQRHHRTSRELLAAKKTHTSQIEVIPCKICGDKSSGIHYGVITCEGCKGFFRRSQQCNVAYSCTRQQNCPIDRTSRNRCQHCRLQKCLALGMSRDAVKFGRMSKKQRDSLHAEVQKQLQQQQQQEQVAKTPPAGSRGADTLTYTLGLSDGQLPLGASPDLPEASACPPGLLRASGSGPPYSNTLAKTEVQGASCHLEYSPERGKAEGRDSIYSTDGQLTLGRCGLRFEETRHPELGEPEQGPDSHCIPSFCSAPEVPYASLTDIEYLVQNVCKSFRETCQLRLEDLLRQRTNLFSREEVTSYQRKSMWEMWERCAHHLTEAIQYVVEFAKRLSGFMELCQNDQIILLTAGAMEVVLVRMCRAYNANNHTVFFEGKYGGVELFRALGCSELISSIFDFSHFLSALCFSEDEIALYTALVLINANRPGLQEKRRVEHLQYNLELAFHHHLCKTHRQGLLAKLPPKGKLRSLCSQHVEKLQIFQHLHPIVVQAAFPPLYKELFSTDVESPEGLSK
#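 Read-out: Photinus luciferase luminescence; inhibitors lower reporter signal. Insect Schneider cells with Gal4-ROR gamma fusion under metallothionein promoter, UAS reporter; 700 uM final copper sulfate induction, 20 hr, ambient temperature.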
# Gal4-VP16 FLuc – counter-screen for ROR gamma inhibitors: Gal4-VP16 reporter. Drosophila S2 Gal4-VP16 UAS-luciferase, luminescence, 20 h. Potency, µM (titrated, usually from 53.6 µM), for inactives: top-dose activity, negative = inhibition, usual class: inhibitors. hit rate 3.5% among 310,000;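 note: Gal4-VP16 expression switched on by copper sulfate through the metallothionein promoter; nearly all actives have a fitted effect of over 50% in size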
# TDP1 cell CPT – growth inhibition of DT40 Tdp1-/-;hTDP1 cells with camptothecin (screen for TDP1 inhibitors); chicken DT40 Tdp1-/-;hTDP1 cells + 20 nM CPT, ATP luminescence, 48 h; Potency, µM (series often up to 46.2 µM), for inactives: at the top dose activity change, negative = growth inhibition, actives largely listed as inhibitors; hit rate 12% among 420,000; note: nearly all actives have a fitted effect of over 55% in size
#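 Cell growth measured by CellTiter-Glo luminescence after a minimum 48 h, 37 C compound exposure with 20 nM CPT in Tdp1-knockout DT40 cells stably expressing hTDP1, seeded 400/well; qHTS titration format.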
# ELG1 DNA repair – inhibitors of ELG1-dependent DNA repair in HEK293T cells; HEK293T ELG1-luciferase reporter, luminescence, 16 h; DNA damage induced by 5-fluorouridine; hit rate 2.3% among 330,000; Potency, µM (highest dose often 46.1 µM), inactives show at the highest dose activity change, negative = inhibition, hits mostly inhibitors; note: nearly all actives have a fitted effect of over 55% in size
#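 In this reporter screen, reduction of luminescence relative to DMSO vehicle indicated activity. Compounds and 5-fluorouridine were added together to 2,000 cells per well, incubated for 16 hr at 37 °C, then developed with ONE-Glo.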
# 12-LOX inh – inhibitors of human 12S-lipoxygenase ALOX12. hit rate 1.1% among 580,000. P18054. Potency, µM (top dose mostly 108 µM), inactives show at the top dose activity change, negative = inhibition, usual class: inhibitors. purified 12hLO, xylenol orange hydroperoxide absorbance
#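 Hydroperoxide product was detected by ferrous iron/xylenol orange as the 573 to 405 nm absorbance ratio. Arachidonic acid at 40 uM (final) was turned over for 30 min at room temperature by 150 nM human 12hLO, pH 7.0 Hepes buffer, after 15 min compound preincubation.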
# DT40 TDP1 no CPT – qHTS for Inhibitors of human tyrosyl-DNA phosphodiesterase 1 (TDP1): qHTS in cells in absence of CPT; DT40 Tdp1-/- hTDP1 cells, no CPT, ATP luminescence, 48 h; Potency, µM (highest dose often 46.2 µM), without a hit: at the top dose activity change, negative = growth inhibition, hits mostly inhibitors; hit rate 15% among 420,000; AID 686978, 2013; note: nearly all actives have a fitted effect of over 55% in size
#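 Readout: luminescence from CellTiter-Glo after 30 min in the dark at RT. Cells: DT40 Tdp1-/- with stable hTDP1, 400/well. Exposure: compounds alone, ≥48 hr, 37 °C.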
# * marks the source's active call; other numbers are inactive results; ? = inconclusive; . = no result shown; [ ] = another dose, or the depositor's remark. Calls come from the whole dose curve; as a rule, active = well fitted curve in the direction sought with a large enough effect; inconclusive = small, poorly fitted or top-dose-only effect, or another doubt; inactive = no such curve, though single readings can be large; an effect the other way counts as inactive or inconclusive. % is set by controls: 0 for no effect and ±100 for the full control effect; potency is the fitted concentration of half-maximal effect.
SMILES,RORg inh,Gal4-VP16 FLuc,TDP1 cell CPT,ELG1 DNA repair,12-LOX inh,DT40 TDP1 no CPT
Cc1ccc(C(=O)N2CCN(c3ccc4c(c3)C3CC4CCN3C(=O)OCc3ccccc3)CC2)cc1 (configuration not stated),.,.,16µM*,.,?,15µM*
CCCCN1C(=N)N([C@@H](CCC)CN2CCC[C@H]2CN2C(N)=NC[C@H]2C(C)C)C[C@H]1[C@H](C)CC,.,.,-15%,2%,7%,?
O=C(N/N=C/c1ccccn1)c1ccccc1,16%,-12%,?,?,-2%,18µM*
S=C(NCc1ccccc1)NCc1cccc(CNC(=S)NCc2ccccc2)c1,-9%[10 µM],-1%,?,-4%,32µM*,?
CC(=O)N1CCC(Cc2ccc(C(N)=O)cc2)CC1,.,.,.,.,30%,.
O=C(C[C@H]1C[C@H](C(=O)N2CCCCC2)[C@@]2(CCc3ccccc3)c3[nH]c4ccc(Cl)cc4c3CCN2C1=O)NCc1cccc(C(F)(F)F)c1,.,.,13µM*,?,?,12µM*
CCOc1ccc(CCNC(=O)c2cc3n(n2)CCCN(Cc2ccc(C)cc2)C3=O)cc1OCC,.,.,9.2µM*,.,-25%,15µM*
O=C(CC1CCCN(c2cnn(CC3CC3)c(=O)c2)C1)NCCN1CCCCC1 (configuration not stated),.,.,.,.,26%,.
Cc1c(Cl)sn(-c2ccc(Cl)cc2)c1=O,1.6µM*,2.8µM*,0.26µM*,?,4.5µM*,0.026µM*
O=C(Nc1ccccc1Br)C1CC2CCC1C2 (configuration not stated),.,.,.,.,-26%,.
O=C1C2C3C=CC(CC3)C2C(=O)N1/N=C/c1ccc(O)c(O)c1 (configuration not stated),?,1%,-14%,26%,-28%,?
COc1ccc(/C=C2\SC(=O)N(CCNC(=O)CCS(=O)(=O)c3ccc(C)cc3)C2=O)cc1,9%,3%,13µM*,?,-6%,21µM*
Cc1ccccc1OCC(=O)NNC(=S)NC(=O)c1ccco1,13µM*,?,22µM*,16%,0%,10µM*
COCCCN(C(C)=O)c1nc(-c2ccc(OC)cc2)cs1,-4%,4%,15µM*,-20%,-9%,?
O=c1c2cc(Br)ccc2nc(-c2cccc(C(F)(F)F)c2)n1O,3.5µM*,20µM*,18µM*,?,?,10µM*
Cc1nc(N2CCN(C)CC2)c2c(C)c(C(=O)Nc3ccc(C)c(F)c3)sc2n1,-11%,?,16µM*,-14%,25%,?
Cc1ccc(C)c(/C=C/C(=O)c2ccc(O)cc2)c1,.,.,.,.,-22%,.
COc1cccc(CN2CCC3(CC2)NC(=O)c2ccccc2O3)c1,.,.,.,.,-10%,.
O=C(Nc1cccc(S(=O)(=O)N2CCOCC2)c1)c1cccc(CN2CCCC2=O)c1,.,.,.,.,6%,.
O=C1Nc2ccccc2/C1=C/C(=O)c1cccs1,?,?,6.5µM*,-3%,?,8.2µM*
COCc1nc(-c2ccc(OC3CN(Cc4ccsc4)C3)cc2)no1,.,.,.,.,6%,.
CC(=O)N1CC2(Cc3ccccc31)CN(C(=O)C1CC1)C2,.,.,.,.,11%[176 µM],.
Cc1cc(CC(C)NC(=O)Cc2c(C)[nH]c3ccccc23)n[nH]1 (configuration not stated),.,.,.,.,5%,.
CCOCCCn1c(SCC(=O)Nc2ccc(F)cc2)nc2c(sc3ccccc32)c1=O,.,.,-30%,.,?,-18%
CN(CC(=O)Nc1ccc(Cl)c(C(F)(F)F)c1)C(=O)c1ccc(S(=O)(=O)N2CCOCC2)cc1,.,.,4.6µM*,.,19%,6.5µM*
SMILES,RORg inh,Gal4-VP16 FLuc,TDP1 cell CPT,ELG1 DNA repair,12-LOX inh,DT40 TDP1 no CPT
c1ccc(-c2cc(-c3ccccc3)[o+]c(-c3ccccc3)c2)cc1,.,.,.,.,16µM*,.
COc1ccccc1NC(=O)Nc1ccc2c(c1)nc(C)n2C,10µM*,?,-2%,?,0%,-28%
CCOCCCn1c(SCC(=O)NCc2ccco2)nc2c(sc3ccccc32)c1=O,32%,-8%,?,16µM*,-20%,?
COc1ccc(-c2nc(-c3ccccc3)nc3c2CN([S+](=O)([O-])c2cccs2)CC3)cc1,.,.,.,.,10%,.
CC(=O)c1cccc(NS(=O)(=O)c2ccc(N/C=C/C(=O)c3ccc(F)cc3)cc2)c1,?,4.5µM*,12µM*,?,-19%,18µM*
Nc1nnnn1Cc1nnc(SCc2cccc(Cl)c2)n1-c1ccccc1,.,.,.,.,83%,.
